# Results reported in article PMC4336329 (PLoS ONE, 2015).
# Out of some 310,000 compounds screened, about 14,000 (4.5%) showed an effect of 50% or more. Effects have a minus sign here. The list comes from a sample in which strong results are over-represented; it also holds similar structures and randomly drawn compounds.
# Target: human ether-à-go-go-related gene (hERG) potassium channel (human, UniProt Q12809)
# Test: primary screen, population patch clamp on CHO cells stably expressing hERG; higher = less effect of the substance
# 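Also: peak tail current of the secondary pulse compared with the same well before compound.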
# Sequence of human ether-à-go-go-related gene (hERG) potassium channel (Q12809 whole entry, looked up): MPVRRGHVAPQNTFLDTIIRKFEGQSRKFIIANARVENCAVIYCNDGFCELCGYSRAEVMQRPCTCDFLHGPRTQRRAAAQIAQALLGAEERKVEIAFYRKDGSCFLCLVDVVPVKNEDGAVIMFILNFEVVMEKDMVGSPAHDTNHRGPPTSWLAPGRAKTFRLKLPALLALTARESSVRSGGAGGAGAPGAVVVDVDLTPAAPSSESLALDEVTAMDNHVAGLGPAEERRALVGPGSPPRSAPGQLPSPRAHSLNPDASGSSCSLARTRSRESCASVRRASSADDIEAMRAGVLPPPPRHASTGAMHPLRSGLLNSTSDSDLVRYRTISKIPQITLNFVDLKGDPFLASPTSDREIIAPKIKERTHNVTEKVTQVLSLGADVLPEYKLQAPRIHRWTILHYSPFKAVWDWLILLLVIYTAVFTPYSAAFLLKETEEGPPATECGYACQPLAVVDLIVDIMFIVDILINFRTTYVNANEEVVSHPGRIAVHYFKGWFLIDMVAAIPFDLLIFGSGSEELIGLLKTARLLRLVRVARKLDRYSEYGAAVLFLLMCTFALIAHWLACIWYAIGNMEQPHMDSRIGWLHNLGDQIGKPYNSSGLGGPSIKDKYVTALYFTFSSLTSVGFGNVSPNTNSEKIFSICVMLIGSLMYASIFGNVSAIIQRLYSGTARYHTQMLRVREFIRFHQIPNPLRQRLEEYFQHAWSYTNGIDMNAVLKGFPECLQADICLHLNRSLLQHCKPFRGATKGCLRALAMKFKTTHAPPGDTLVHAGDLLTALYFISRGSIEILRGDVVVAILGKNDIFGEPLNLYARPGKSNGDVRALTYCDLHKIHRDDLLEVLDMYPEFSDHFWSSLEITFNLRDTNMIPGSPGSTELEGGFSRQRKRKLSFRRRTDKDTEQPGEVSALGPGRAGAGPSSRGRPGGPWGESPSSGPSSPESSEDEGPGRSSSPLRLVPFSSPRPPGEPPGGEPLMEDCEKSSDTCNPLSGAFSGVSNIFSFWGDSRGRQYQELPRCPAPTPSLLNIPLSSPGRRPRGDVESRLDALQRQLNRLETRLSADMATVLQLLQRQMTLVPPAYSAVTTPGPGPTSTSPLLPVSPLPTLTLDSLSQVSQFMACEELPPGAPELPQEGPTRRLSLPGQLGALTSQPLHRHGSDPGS
row,Structure (SMILES),"hERG current change (%, negative = inhibition) at 10uM"
1,CCOc1ccc(N2C(=O)C3CCCN3C2=O)cc1 (stereo not shown),10.1%
2,COc1cccc(Cn2c(Oc3cccc(C)c3)nc3c2c(=O)n(C)c(=O)n3C)c1,-9.7%
3,CS(=O)(=O)O.Clc1cccc2c1Sc1ccccc1CC2N1CCNCC1 (stereo not shown),-72.4%
4,CCOc1ccc(NC2OCC(O)C(O)C2O)c([N+](=O)[O-])c1 (stereo not shown),33.2%
5,Cc1c(Cl)cccc1NC(=O)CNC(=O)c1ccc(F)cc1,27.4%
6,O=C(O)C(=O)O.c1ccc(OCCOCCN2CCN(C(c3ccccc3)c3ccccc3)CC2)cc1,-72.7%
7,Cc1cc2c(=O)n(Cc3ccco3)c(SCC(=O)c3ccc(Cl)s3)nc2s1,-18.6%
8,O=C(NCc1ccccc1)C1CCC(=O)N(CC2CCCCC2)C1 (stereo not shown),9.03%
9,O=C(O)c1ccc(-c2ccc(OS(=O)(=O)c3ccccc3F)cc2)cc1,9.84%
10,CC(C)CN(CCCNC(=O)CN1N=C(c2ccc(Cl)cc2)CCC1=O)CC(C)C,-21.8%
11,Cc1cc(C)cc(NC(=O)C(c2ccccc2)N2CCN(CC(=O)NC3CC3)CC2)c1 (stereo not shown),-28.3%
12,CCC1(c2ccc(F)cc2)NC(=O)N(CC(=O)N2c3ccccc3NC(=O)CC2C)C1=O (stereo not shown),-58.4%
13,CCN(CC)CCNC(=O)c1cc(-c2cccnc2)nc2ccc(S(=O)(=O)N3CCC(C)CC3)cc12,-65.1%
14,COC(=O)CSc1cc(C)nc2ccc(OC)cc12,1.44%
15,O=[N+]([O-])c1c(Nc2ccccn2)cc(Cl)c2nonc12,9.59%
16,O=[N+]([O-])c1ccc(Oc2ccc(-c3cnc4ccccc4n3)cc2[N+](=O)[O-])cc1,6.13%
17,CN1CCN(CCc2nc3cc(NC(=O)COc4ccccc4)ccc3n2C)CC1,-32.6%
18,CC1=NN(C(=O)c2ccccc2Cl)C(O)(c2cccnc2)C1 (stereo not shown),17.8%
19,CCn1ccnc1CN1CCc2c([nH]c3ccccc23)C1C1CCCCC1 (stereo not shown),-19.4%
20,N#Cc1c(N)c(C(=O)c2ccccc2)n2ccccc12,10.7%
21,Cc1ccc(C)c(Cn2cnc3c(nnn3-c3ccc(F)cc3)c2=O)c1,-2.53%
22,CC1(C)CC(=O)C(CC(=O)N2CCC(Cc3ccccc3)CC2)C(=O)C1,34.8%
23,COc1ccc(-c2nc(-c3ccc(NC(=O)c4ccncc4)cc3)no2)cc1OC,7.54%
24,Cc1ccc(S(=O)(=O)Nc2ccc(Cl)cn2)cc1C,15%
25,Cc1nc(NCCc2ccccc2)c(C#N)c(C)c1[N+](=O)[O-],6.5%
